Test results as given in PubChem BioAssay (EPA / NIEHS).
Activity calls are given as the source filed them. The calls were made as follows: active = hit-call score of the fitted dose curve at least 0.9, where 1 is the maximum; inactive = score below 0.9.

Assays:
[1] = read-out: TIMP metallopeptidase inhibitor 1 (TIMP1), TIMP1 (gene 7076); assay: BSK_hDFCGF_TIMP1: BioMAP Diversity Plus: hDFCGF Assay for TIMP metallopeptidase inhibitor 1 (TIMP1) Biomarker Activity (AID 2283062); conditions: primary human foreskin fibroblasts; actives raise or lower the signal
How it was run: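 Human foreskin fibroblast primary cultures dosed for 24 h; secreted/surface TIMP-1 quantified by ELISA. Bidirectional curve fitting against DMSO baseline; cytotoxicity tracked in parallel cultures by SRB total-protein staining.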

[2] = read-out: Monokine induced gamma interferon (MIG), CXCL9 (gene 4283); assay: BSK_hDFCGF_MIG: BioMAP Diversity Plus: hDFCGF Assay for Monokine induced gamma interferon (MIG) Biomarker Activity (AID 2283063); conditions: primary human foreskin fibroblasts; actives raise or lower the signal
How it was run: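 MIG/CXCL9 measured by ELISA 24 h after dosing primary human skin fibroblasts. Activity fitted in both directions against DMSO controls. Cytotoxicity was checked in parallel cultures by SRB staining read at 560 nm.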

[3] = read-out: Matrix Metallopeptidase 1 (MMP1), MMP1 (gene 4312); assay: BSK_hDFCGF_MMP1: BioMAP Diversity Plus: hDFCGF Assay for Matrix Metallopeptidase 1 (MMP1) Biomarker Activity (AID 2283064); conditions: primary human foreskin fibroblasts; actives raise or lower the signal
How it was run: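 ELISA read-out of MMP1 from human foreskin fibroblasts (primary skin cells), 24 h post-dose. Gain or loss of signal was fitted bidirectionally versus DMSO negative control; cytotoxicity was checked by SRB in parallel cultures.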

[4] = read-out: Vascular cell adhesion molecule 1 (VCAM1), VCAM1 (gene 7412); assay: BSK_hDFCGF_VCAM1: BioMAP Diversity Plus: hDFCGF Assay for Vascular cell adhesion molecule 1 (VCAM1) Biomarker Activity (AID 2283065); conditions: primary human foreskin fibroblasts; actives raise or lower the signal
How it was run: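 Human foreskin fibroblast primary cells dosed with chemical, VCAM-1 measured by ELISA at 24 h. Bidirectional curve fitting relative to DMSO as negative control/baseline.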

[5] = read-out: Plasminogen activator inhibitor-1 (PAI1), SERPINE1 (gene 5054); assay: BSK_hDFCGF_PAI1: BioMAP Diversity Plus: hDFCGF Assay for Plasminogen activator inhibitor-1 (PAI1) Biomarker Activity (AID 2283066); conditions: primary human foreskin fibroblasts; actives raise or lower the signal
How it was run: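 PAI-1 levels in human dermal foreskin fibroblasts were quantified by ELISA 24 h after dosing, with gain or loss analysed against DMSO. Overt cytotoxicity was checked by sulforhodamine B total-protein staining in parallel cultures.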

[6] = read-out: Intercellular Adhesion Molecule 1 (ICAM1), ICAM1 (gene 3383); assay: BSK_KF3CT_ICAM1: BioMAP Diversity Plus: KF3CT Assay for Intercellular Adhesion Molecule 1 (ICAM1) Biomarker Activity (AID 2283067); conditions: primary human keratinocytes with fibroblasts; actives raise or lower the signal
How it was run: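 Human keratinocyte–foreskin fibroblast co-culture was treated for 24 h. Cell-surface ICAM-1 was quantified by ELISA, fitted bidirectionally relative to DMSO. Cytotoxicity was checked in parallel cultures by SRB total-protein staining.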

[7] = read-out: Interferon-gamma inducible Protein 10 (IP10), CXCL10 (gene 3627); assay: BSK_KF3CT_IP10: BioMAP Diversity Plus: KF3CT Assay for Interferon-gamma inducible Protein 10 (IP10) Biomarker Activity (AID 2283068); conditions: primary human keratinocytes with fibroblasts; actives raise or lower the signal
How it was run: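 ELISA read-out of IP-10 after 24 h chemical dosing of human skin primary co-culture (keratinocytes, foreskin fibroblasts). Gain or loss of signal relative to DMSO, bidirectional curve fit.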

[8] = BSK_KF3CT_SRB: Viability Assessment in the BioMAP Diversity Plus: KF3CT Assay (AID 2283069); conditions: primary human keratinocytes with fibroblasts
How it was run: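 SRB read-out at 560 nm (0.1% stain, TCA-fixed cells) gauges overt cytotoxicity in a human skin keratinocyte–fibroblast co-culture 24 h post-dosing. Signal change was fitted bidirectionally relative to DMSO control.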

[9] = read-out: Interleukin-1 alpha (IL1a), IL1A (gene 3552); assay: BSK_KF3CT_IL1a: BioMAP Diversity Plus: KF3CT Assay for Interleukin-1 alpha (IL1a) Biomarker Activity (AID 2283070); conditions: primary human keratinocytes with fibroblasts; actives raise or lower the signal
How it was run: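 Primary skin co-culture (keratinocytes, foreskin fibroblasts), 24 h exposure; ELISA for IL-1a; bidirectional curve fit vs DMSO.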

[10] = read-out: TIMP metallopeptidase inhibitor 2 (TIMP2), TIMP2 (gene 7077); assay: BSK_KF3CT_TIMP2: BioMAP Diversity Plus: KF3CT Assay for TIMP metallopeptidase inhibitor 2 (TIMP2) Biomarker Activity (AID 2283071); conditions: primary human keratinocytes with fibroblasts; actives raise or lower the signal
How it was run: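 TIMP-2 measured by ELISA at 24 h in human keratinocyte/fibroblast primary co-cultures exposed to chemicals. Both increases and decreases were fitted against DMSO. Parallel cultures were stained with SRB for total protein as an overt-cytotoxicity check.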

[11] = read-out: Transforming growth factor beta 1 (TGFb1), TGFB1 (gene 7040); assay: BSK_KF3CT_TGFb1: BioMAP Diversity Plus: KF3CT Assay for Transforming growth factor beta 1 (TGFb1) Biomarker Activity (AID 2283072); conditions: primary human keratinocytes with fibroblasts; actives raise or lower the signal
How it was run: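 ELISA quantifies TGF-b1 at 24 h post-dose in a primary human skin co-culture of keratinocytes and fibroblasts, with gain or loss judged against DMSO. Parallel SRB total-protein staining flags overt cytotoxicity.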

[12] = read-out: C-C motif chemokine 2 (Homo sapiens) (UniProt P13500); assay: BSK_KF3CT_MCP1: BioMAP Diversity Plus: KF3CT Assay for Monocyte Chemoattractant Protein 1 (MCP1/CCL2) Biomarker Activity (AID 2283073); conditions: primary human keratinocytes with fibroblasts; actives raise or lower the signal
How it was run: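 Human keratinocyte–foreskin fibroblast co-culture; MCP-1 measured by ELISA 24 h after dosing. Bidirectional fit vs DMSO; cytotoxicity tracked by SRB total protein in parallel cultures.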

[13] = read-out: Matrix Metallopeptidase 9 (MMP9), MMP9 (gene 4318); assay: BSK_KF3CT_MMP9: BioMAP Diversity Plus: KF3CT Assay for Matrix Metallopeptidase 9 (MMP9) Biomarker Activity (AID 2283074); conditions: primary human keratinocytes with fibroblasts; actives raise or lower the signal
How it was run: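 ELISA read-out of MMP-9 at 24 h post-dosing in a co-culture of human skin keratinocytes and foreskin fibroblasts. Gain or loss of signal was fitted in both directions against DMSO.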

[14] = read-out: urokinase plasminogen activator (uPA), PLAU (gene 5328); assay: BSK_KF3CT_uPA: BioMAP Diversity Plus: KF3CT Assay for urokinase plasminogen activator (uPA) Biomarker Activity (AID 2283075); conditions: primary human keratinocytes with fibroblasts; actives raise or lower the signal
How it was run: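 Skin co-culture (keratinocytes + foreskin fibroblasts), human primary; 24 h post-dose; uPA by ELISA; gain/loss fit vs DMSO baseline.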

CD40, CD40 (gene 958) = assay: BSK_LPS_CD40: BioMAP Diversity Plus: LPS Assay for CD40 Biomarker Activity (AID 2283076); conditions: primary human HUVEC with PBMC; actives raise or lower the signal
How it was run: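 HUVEC plus PBMC co-culture stimulated with LPS; CD40 quantified by ELISA 24 h after compound dosing. Fitting was bidirectional relative to DMSO. SRB staining of parallel cultures flagged overt cytotoxicity.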

[15] = read-out: E-selectin (Homo sapiens) (UniProt P16581); assay: BSK_LPS_Eselectin: BioMAP Diversity Plus: LPS Assay for Eselectin Biomarker Activity (AID 2283077); conditions: primary human HUVEC with PBMC; actives raise or lower the signal
How it was run: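 Human umbilical vein endothelial cells co-cultured with PBMC under LPS stimulation; cell-surface E-selectin measured by ELISA 24 h after dosing. Change in either direction versus DMSO, with SRB total-protein staining in parallel cultures for cytotoxicity.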

[16] = read-out: Interleukin-8 (IL8), CXCL8 (gene 3576); assay: BSK_LPS_IL8: BioMAP Diversity Plus: LPS Assay for Interleukin-8 (IL8) Biomarker Activity (AID 2283078); conditions: primary human HUVEC with PBMC; actives raise or lower the signal
How it was run: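 Human umbilical vein endothelial cells co-cultured with PBMC, LPS-stimulated, exposed to compound for 24 h. IL-8 quantified by ELISA; fitted in both directions against DMSO, with SRB total-protein staining of parallel cultures for cytotoxicity.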

[17] = BSK_LPS_SRB: Viability Assessment in the BioMAP Diversity Plus: LPS Assay (AID 2283079); conditions: primary human HUVEC with PBMC;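 also: total protein by sulforhodamine B absorbance as a cytotoxicity measure; measured one day after compound addition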
How it was run: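 Co-culture of human umbilical vein endothelial cells and PBMC, read 24 h after dosing. Total protein by 0.1% SRB staining after 10% TCA fixation, absorbance at 560 nm; bidirectional fit against DMSO.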

[18] = read-out: Interleukin-1 alpha (IL1a), IL1A (gene 3552); assay: BSK_LPS_IL1a: BioMAP Diversity Plus: LPS Assay for Interleukin-1 alpha (IL1a) Biomarker Activity (AID 2283080); conditions: primary human HUVEC with PBMC; actives raise or lower the signal
How it was run: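 Human umbilical vein endothelial cells co-cultured with PBMC and stimulated with LPS; IL-1a measured by ELISA 24 h after dosing. Bidirectional fitting against DMSO; cytotoxicity checked by SRB staining in parallel cultures.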

[19] = read-out: Monocyte Chemoattractant Protein-1 (MCP1), CCL2 (gene 6347); assay: BSK_LPS_MCP1: BioMAP Diversity Plus: LPS Assay for Monocyte Chemoattractant Protein-1 (MCP1) Biomarker Activity (AID 2283081); conditions: primary human HUVEC with PBMC; actives raise or lower the signal
How it was run: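 Human umbilical vein endothelial cells co-cultured with PBMC, LPS-stimulated; secreted MCP-1 measured by ELISA 24 h after compound addition. Bidirectional curve fitting against DMSO baseline; SRB total-protein staining in parallel cultures for cytotoxicity.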

Measured: outcome

Sequence of E-selectin (Homo sapiens) (P16581 whole entry, looked up): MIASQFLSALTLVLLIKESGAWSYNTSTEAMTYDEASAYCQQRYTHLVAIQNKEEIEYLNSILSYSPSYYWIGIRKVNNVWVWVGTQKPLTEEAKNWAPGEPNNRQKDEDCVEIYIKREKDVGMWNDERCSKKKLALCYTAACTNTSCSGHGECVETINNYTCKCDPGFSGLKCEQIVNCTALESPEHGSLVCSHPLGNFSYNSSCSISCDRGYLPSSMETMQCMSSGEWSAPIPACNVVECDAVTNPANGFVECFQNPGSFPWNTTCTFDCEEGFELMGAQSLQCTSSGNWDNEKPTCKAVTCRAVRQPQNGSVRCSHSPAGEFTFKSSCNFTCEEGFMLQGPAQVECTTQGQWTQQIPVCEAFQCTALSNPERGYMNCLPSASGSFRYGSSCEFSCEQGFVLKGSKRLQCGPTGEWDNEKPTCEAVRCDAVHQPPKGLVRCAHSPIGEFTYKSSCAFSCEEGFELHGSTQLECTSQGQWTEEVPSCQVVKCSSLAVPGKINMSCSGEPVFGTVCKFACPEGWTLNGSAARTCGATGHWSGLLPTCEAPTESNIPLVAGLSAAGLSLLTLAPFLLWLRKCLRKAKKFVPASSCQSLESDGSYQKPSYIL

CCCCN(CCCC)CCCC
inactive: [1] | [2] | [3] | [4] | [5] | [6] | [7] | [8] | [9] | [10] | [11] | [12] | [13] | [14] | CD40, CD40 (gene 958) | [15] | [16] | [17] | [18] | [19]

Cc1ccc(C(C)C)c(O)c1
inactive: [1] | [2] | [3] | [4] | [5] | [6] | [7] | [8] | [9] | [10] | [11] | [12] | [13] | [14] | CD40, CD40 (gene 958) | [15] | [16] | [17] | [18] | [19]

CCCCCCCCCCO
inactive: [1] | [2] | [3] | [4] | [5] | [6] | [7] | [8] | [9] | [10] | [11] | [12] | [13] | [14] | CD40, CD40 (gene 958) | [15] | [16] | [17] | [18] | [19]

NCCO
inactive: [1] | [2] | [3] | [4] | [5] | [6] | [7] | [8] | [9] | [10] | [11] | [12] | [13] | [14] | CD40, CD40 (gene 958) | [15] | [16] | [17] | [18] | [19]

CC1(C)NC(=O)NC1=O
inactive: [1] | [2] | [3] | [4] | [5] | [6] | [7] | [8] | [9] | [10] | [11] | [12] | [13] | [14] | CD40, CD40 (gene 958) | [15] | [16] | [17] | [18] | [19]

Cc1ccc(C)c(C)c1
inactive: [1] | [2] | [3] | [4] | [5] | [6] | [7] | [8] | [9] | [10] | [11] | [12] | [13] | [14] | CD40, CD40 (gene 958) | [15] | [16] | [17] | [18] | [19]
